For 17 compounds, composite z-score and z-score results are on record in PubChem BioAssay.

Active and inactive are the calls of the source.

The subject of experiment [1] is Plasmodium falciparum Sir2 (PF13_0152, Sir2A). Put plainly: Plasmodium falciparum Sir2A binding compounds – biochemical, small-molecule microarray, 635 nm fluorescence, primary screen (AID 1098).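 Note: score merges spot fluorescence intensity with its signal-to-noise ratio.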 To be noted: fluorescence 635 nm, higher = more signal.
Experiment [2] is described as follows: probe aDKK1 binding to arrayed compounds – biochemical, biotinylated probe, 635/667 nm fluorescence, primary screen (AID 1099).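 Note: score merges 667nm spot fluorescence with signal to noise across triplicate slides; reference of the scale not given here.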 To be noted: small-molecule microarray, higher = more signal.
A short description of experiment [3]: probe aCHRDL2 binding to arrayed compounds – biochemical, biotinylated probe, 635/667 nm fluorescence, primary screen (AID 1100). To be noted: small-molecule microarray, higher = more signal.
Experiment [4] is described as follows: change in splice reporter luminescence, either direction, cell-based, HEK293, spliceosome inhibition project, primary screen (AID 1101).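 Note: HEK293 cells carrying a splicing-competent luciferase reporter gene; test concentration not given here.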 Conditions: HEK293 splicing luciferase reporter, 24 h, higher = more signal, called active from +8 up or from −8 down.
Experiment [5] has as its target Fibroblast growth factor 10 (Homo sapiens) (UniProt O15520). Nature of the experiment: compounds binding fibroblast growth factor 10 – biochemical, small-molecule microarray, 635 nm fluorescence, primary screen (AID 1102). To be noted: FGF10 binding, fluorescence 635 nm, higher = more signal.
Experiment [6] deals with glycogen synthase kinase-3 (GSK3A per assay name; protocol says GSK3B). Nature of the experiment: compounds binding glycogen synthase kinase-3 – biochemical, small-molecule microarray, 635 nm fluorescence, GSK3A, primary screen (AID 1103). Note: the record names both GSK3A and GSK3B. Conditions: fluorescence 635 nm, higher = more signal.
The target of experiment [7] is Epidermal growth factor receptor (Homo sapiens) (UniProt P00533). Nature of the experiment: compounds binding epidermal growth factor receptor – biochemical, small-molecule microarray, 635 nm fluorescence, primary screen (AID 1104).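 Note: score merges 667 nm emission intensity with spot signal to noise over triplicate slides.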 To be noted: EGFR binding, higher = more signal.
Experiment [8] concerns the target Follistatin-related protein 3 (Homo sapiens) (UniProt O95633). Nature of the experiment: compounds binding follistatin-related protein 3 – biochemical, small-molecule microarray, 635 nm fluorescence, primary screen (AID 1105).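 Note: score merges emission near 667 nm and signal to noise per printed spot across three slides.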 To be noted: FSTL3 binding, higher = more signal.
Experiment [9] addresses Dickkopf-related protein 1 (Homo sapiens) (UniProt O94907). Nature of the experiment: small molecules binding DKK1 protein – biochemical, small-molecule microarray, 635 nm fluorescence scan, primary screen (AID 1106).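 Note: score merges emission near 667 nm with signal to noise over three replicate slides.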 Conditions: higher = more signal.
Experiment [10] concerns Inhibin beta A chain (activin A). Nature of the experiment: small molecules binding activin A – biochemical, small-molecule microarray, 635 nm fluorescence scan, primary screen (AID 1107).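 Note: mouse activin A protein probed at 4.33 µg/mL on printed slides; score merges bound-protein fluorescence near 667 nm with spot signal-to-noise.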 To be noted: INHBA, higher = more signal.

Chain of Dickkopf-related protein 1 (Homo sapiens) (O94907 whole entry, looked up): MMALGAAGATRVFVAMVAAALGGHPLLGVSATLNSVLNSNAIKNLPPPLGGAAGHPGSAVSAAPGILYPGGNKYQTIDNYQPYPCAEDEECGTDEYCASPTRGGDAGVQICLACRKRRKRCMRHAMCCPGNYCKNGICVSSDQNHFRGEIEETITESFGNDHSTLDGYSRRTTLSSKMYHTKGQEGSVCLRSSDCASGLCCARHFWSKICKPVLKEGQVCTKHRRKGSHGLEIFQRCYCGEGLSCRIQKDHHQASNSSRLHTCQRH
Chain of Follistatin-related protein 3 (Homo sapiens) (O95633 whole entry, looked up): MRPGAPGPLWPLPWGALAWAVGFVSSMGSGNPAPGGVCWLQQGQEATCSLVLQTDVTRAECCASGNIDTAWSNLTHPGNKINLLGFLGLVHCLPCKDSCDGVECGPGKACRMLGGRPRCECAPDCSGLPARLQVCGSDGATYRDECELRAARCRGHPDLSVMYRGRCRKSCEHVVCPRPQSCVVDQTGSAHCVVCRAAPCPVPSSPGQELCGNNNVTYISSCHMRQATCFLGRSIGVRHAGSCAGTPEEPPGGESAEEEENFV
Chain of Fibroblast growth factor 10 (Homo sapiens) (O15520 whole entry, looked up): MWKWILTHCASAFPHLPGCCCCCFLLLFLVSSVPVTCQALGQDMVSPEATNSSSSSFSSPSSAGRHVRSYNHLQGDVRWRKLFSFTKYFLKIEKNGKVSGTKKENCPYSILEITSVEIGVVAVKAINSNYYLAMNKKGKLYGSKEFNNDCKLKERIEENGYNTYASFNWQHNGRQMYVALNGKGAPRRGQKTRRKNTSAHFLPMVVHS
Chain of Epidermal growth factor receptor (Homo sapiens) (P00533 whole entry, looked up): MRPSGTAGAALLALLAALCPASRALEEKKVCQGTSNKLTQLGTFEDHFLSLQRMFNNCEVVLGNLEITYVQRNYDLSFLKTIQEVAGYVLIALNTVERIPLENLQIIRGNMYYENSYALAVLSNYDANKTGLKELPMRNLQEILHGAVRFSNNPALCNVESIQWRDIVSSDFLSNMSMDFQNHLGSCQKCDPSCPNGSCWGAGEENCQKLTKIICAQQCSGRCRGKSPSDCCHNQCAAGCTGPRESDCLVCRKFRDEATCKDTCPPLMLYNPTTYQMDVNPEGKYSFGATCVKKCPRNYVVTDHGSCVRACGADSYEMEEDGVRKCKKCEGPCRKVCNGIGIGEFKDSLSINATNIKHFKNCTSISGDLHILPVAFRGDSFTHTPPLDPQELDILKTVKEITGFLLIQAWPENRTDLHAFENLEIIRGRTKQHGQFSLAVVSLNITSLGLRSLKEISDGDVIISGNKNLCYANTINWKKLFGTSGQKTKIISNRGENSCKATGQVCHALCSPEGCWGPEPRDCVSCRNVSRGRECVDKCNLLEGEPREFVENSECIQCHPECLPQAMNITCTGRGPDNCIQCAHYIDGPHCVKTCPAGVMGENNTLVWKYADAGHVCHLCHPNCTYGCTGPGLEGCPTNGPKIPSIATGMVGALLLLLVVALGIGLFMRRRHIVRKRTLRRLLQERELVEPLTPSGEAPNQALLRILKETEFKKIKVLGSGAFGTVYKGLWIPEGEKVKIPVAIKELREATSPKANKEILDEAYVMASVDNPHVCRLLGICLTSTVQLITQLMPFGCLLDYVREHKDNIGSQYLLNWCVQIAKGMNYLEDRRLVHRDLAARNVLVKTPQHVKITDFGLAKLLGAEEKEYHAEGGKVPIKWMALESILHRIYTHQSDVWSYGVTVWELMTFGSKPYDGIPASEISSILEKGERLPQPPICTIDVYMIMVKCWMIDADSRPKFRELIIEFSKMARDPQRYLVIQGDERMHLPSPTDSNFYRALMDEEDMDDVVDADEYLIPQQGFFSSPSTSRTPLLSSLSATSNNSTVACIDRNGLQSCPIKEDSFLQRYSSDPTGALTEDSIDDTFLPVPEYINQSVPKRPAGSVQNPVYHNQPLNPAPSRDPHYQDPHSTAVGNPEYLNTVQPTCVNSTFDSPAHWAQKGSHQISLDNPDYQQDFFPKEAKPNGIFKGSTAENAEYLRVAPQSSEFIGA

Take `COc1ccc(COC(=O)NN=C2C[C@@H](O)[C@@H](O)[C@@H]3[C@@H]4C(=O)N([C@@H](C)c5ccccc5)C(=O)[C@@H]4CC[C@@H]23)cc1`: the composite z-score is 0.397 in [1]; 0.0429 in experiment [2]; -0.305 in experiment [3]; 0.132 in experiment [5]; -0.111 in experiment [6]; 0.362 in [7]. For the same compound, the composite z-score in experiment [8] was found to be 0.192; in experiment [9], 0.244; in experiment [10], 0.878. In addition, the z-score in [4] is 0.158 (inactive).

For the compound `COC(=O)[C@@H]1CC[C@H](C)[C@@H](c2ccc(C)cc2)N1C(=O)c1ccc(C=NO[C@@H](C)c2cc(-c3c(C)cc(C)cc3C)no2)cc1`, the composite z-score in experiment [1] is 0.321; in experiment [2], -0.12; in experiment [3], -0.144; in experiment [5], 0.418; in [6] it was 0.738; in [7] it was 0.51. The composite z-score in experiment [8] amounted to 0.242; in experiment [9], 0.675; in experiment [10], 0.598. Besides, in experiment [4], the z-score was -1.04 (inactive).

As for `CC(=O)OC[C@H]1O[C@@H](ON=C(C)CCC(=O)OC[C@H]2O[C@H](C#Cc3ccccc3)C=C[C@@H]2Oc2ccc(C)cc2)[C@H](OC(C)=O)[C@@H](OC(C)=O)[C@@H]1OC(C)=O`, the composite z-score is 0.888 in [1]; -0.148 in experiment [2]; -0.561 in experiment [3]; 0.782 in experiment [5]; 1.11 in [6]; 0.603 in experiment [7]. Besides, the results for the composite z-score in experiment [8], in experiment [9] and in experiment [10] were 0.786, 0.911 and -0.0231, respectively. Besides, the z-score in experiment [4] was -0.188 (inactive).

For `CCN1C(=O)[C@H]2[C@H]3[C@H](O)[C@H](O)CC(=NNC(=O)OCc4ccccc4)[C@H]3CC[C@H]2C1=O`, the composite z-score in [1] was -0.0508; in experiment [2], 0.0829; in experiment [3], 0.877; in experiment [5] it was 0.186; in [6], -0.493; in [7], -0.198. In addition, the composite z-score in experiment [8] is -0.0353; in experiment [9], -0.26; in experiment [10], 0.0251. Besides, the z-score in experiment [4] is -0.45 (inactive).

As to `CON=C[C@@H](OC)[C@H](C)C=CCC(=O)OC`, the composite z-score is -0.387 in [1]; -0.171 in experiment [2]; -0.165 in experiment [3]; -0.135 in [5]; -0.115 in experiment [6]; 0.327 in [7]. For the same compound, the composite z-score in [8] was -0.23; in [9], -0.067; in experiment [10], 0.892. Further, the z-score in [4] is -0.165 (inactive).

Take `C#CCCCON=C1[C@H]2CCn3c(=O)n([C@@H](CC)c4ccccc4)c(=O)n3[C@H]2[C@H](O)[C@@H]2O[C@H]12`: the composite z-score was 1.1 in experiment [1]; -0.175 in [2]; -0.317 in experiment [3]; 0.581 in [5]; -0.51 in experiment [6]; 0.179 in experiment [7]. Also, the composite z-score in [8] stood at 0.34; in experiment [9] it was 0.209; in experiment [10], 0.228. Moreover, the z-score in experiment [4] was 6.03 (inactive).

`CC(CCN1CCCCc2nc(C)c(C)cc21)=NO[C@H](C)c1cn([C@@H]2COC[C@H]2O)nn1`: the composite z-score in experiment [1] was 0.742; in experiment [2] it was -0.404; in experiment [3] it was -0.961; in experiment [5], 1.23; in experiment [6], 1.16; in experiment [7], 1.61. For the same compound, the composite z-score in experiment [8] stood at 1.43; in [9], 2.15; in [10], 1.21. In addition, the z-score in experiment [4] is 1.09 (inactive).

As to `CCN1C(=O)[C@H]2[C@@H]3C(=CC[C@H]2C1=O)C(=O)[C@H]1O[C@H]1[C@H]3O`, the composite z-score is 0.641 in [1]; -0.409 in experiment [2]; -0.722 in [3]; 1.06 in [5]; 1.11 in [6]; 0.827 in experiment [7]. The composite z-score in experiment [8] stood at 1.28; in experiment [9], 1.17; in [10] it was 0.065. The z-score in experiment [4] is 17 (active).

Take `C[C@@H](c1ccccc1)N1C(=O)[C@H]2[C@H]3[C@H](O)[C@H](O)CC(=NOCc4ccccc4)[C@@H]3CC[C@H]2C1=O`: the composite z-score in experiment [1] was -0.139; in experiment [2] it was 1.19; in experiment [3], 1.31; in experiment [5], -0.222; in experiment [6], -0.187; in experiment [7], -0.169. The values for the composite z-score in [8], in experiment [9] and in [10] were -0.909, -1 and 0.549, respectively. Moreover, the z-score in [4] was 0.36 (inactive).

For `CCOC(=O)NN=C1C[C@@H](O)[C@@H](O)[C@@H]2[C@@H]3C(=O)N(CC)C(=O)[C@@H]3CC[C@H]12`, the composite z-score in [1] is -0.04; in experiment [2], -0.115; in [3] it was -0.254; in experiment [5] it was 0.125; in experiment [6], -0.256; in [7], 0.283. In addition, the composite z-score was -0.188 in experiment [8], 0.191 in experiment [9] and -0.145 in experiment [10]. The z-score in experiment [4] is -0.322 (inactive).

With `COC(=O)CC=C[C@@H](C)[C@@H](C=NOC(C)CN1CCCCc2nc(C)c(C)cc21)OC` (stereo not given in full), the composite z-score in [1] is 0.519; in experiment [2], -0.343; in [3], -0.613; in experiment [5], -0.285; in [6], 0.959; in experiment [7], 0.686. Besides, the results for the composite z-score in experiment [8], in experiment [9] and in experiment [10] were 0.975, 1.33 and 1.19, respectively. The z-score in [4] was 0.854 (inactive).

Turning to `O=C1C2=CC[C@H]3C(=O)N(c4ccc(F)cc4F)C(=O)[C@H]3[C@H]2[C@H](O)[C@@H]2O[C@H]12`, the composite z-score was 0.305 in [1]; -0.378 in experiment [2]; -0.778 in experiment [3]; 0.472 in experiment [5]; 0.578 in experiment [6]; 0.347 in [7]. Moreover, the composite z-score was 0.453 in experiment [8], 0.658 in [9] and -0.172 in experiment [10]. Also, in experiment [4], the z-score is -0.35 (inactive).

Regarding `C=CCOCC1CN2[C@@H](CC[C@@H](C)[C@@H]2c2ccc(Br)cc2)C(=O)O1` (stereo not given in full), the composite z-score in [1] was -0.316; in experiment [2], -0.182; in experiment [3], -0.165; in [5], -0.342; in experiment [6] it was -0.255; in [7], -0.014. The composite z-score is -0.293 in experiment [8], 0.0635 in experiment [9] and 0.757 in experiment [10]. The z-score in experiment [4] is 0.597 (inactive).

Turning to `C[C@@H]1CC[C@H]2C(=O)OC(CN3C(=O)c4ccccc4C3=O)CN2[C@H]1c1ccc(Br)cc1` (stereo not given in full), the composite z-score is 0.532 in [1]; -0.117 in experiment [2]; -0.0788 in [3]; 0.398 in experiment [5]; -0.0067 in [6]; 0.13 in experiment [7]. Further, the composite z-score in experiment [8] was -0.234; in [9], 0.383; in experiment [10] it was 0.74. For the same compound, in [4], the z-score is 0.5 (inactive).

Take `COC(=O)[C@H](C)NC(=O)CCC1CC(OC(=O)NCc2ccc3c(c2)OCO3)CC2(CCCC(COC(=O)NCCCN3CCCC3=O)O2)O1` (stereo not given in full): the composite z-score is 0.842 in [1]; -0.286 in [2]; -0.189 in [3]; 0.601 in [5]; 1.28 in [6]; 0.638 in [7]. Moreover, the figures for the composite z-score in experiment [8], in experiment [9] and in experiment [10] were 0.856, 1.41 and -0.109, respectively. Also, the z-score in experiment [4] is 0.245 (inactive).

Turning to `O=C1[C@H]2[C@H]3[C@H](O)[C@H](O)CC(=NO[C@@H]4O[C@H](CO)[C@@H](O)[C@H](O)[C@H]4O)[C@H]3CC[C@H]2C(=O)N1C[C@@H]1CCCO1`, the composite z-score in [1] is 0.323; in experiment [2] it was -0.273; in experiment [3], -0.344; in experiment [5], 0.0269; in experiment [6], -0.027; in experiment [7], 0.522. The composite z-score in experiment [8] is 0.0553; in [9], -0.0079; in experiment [10] it was -0.915. For the same compound, the z-score in experiment [4] is 0.0676 (inactive).

For the compound `CC(CCC(=O)OC[C@H]1O[C@H](C#Cc2ccccc2)C=C[C@@H]1Oc1ccc(C)cc1)=NOC(C)CN1CCCc2nc(C)c(C)cc21` (stereo not given in full), the composite z-score in experiment [1] is 0.839; in [2], -0.143; in experiment [3], -0.35; in experiment [5] it was 0.732; in experiment [6], 0.727; in experiment [7] it was 0.335. In addition, the values for the composite z-score in experiment [8], in experiment [9] and in experiment [10] were 0.694, 0.397 and 0.531, respectively. In [4], the z-score is 0.00662 (inactive).
